Screening results: PubChem, National Center for Advancing Translational Sciences (NCATS)
Shiga toxin inh = A qHTS for Small Molecule Inhibitors of Shiga Toxin | Vero cells, Shiga toxin protein synthesis inhibition reporter | inhibition, % at 38.7 µM | hit rate 9.2% among 290,000; in the data active = inhibition mostly above about 28%, no sharp cut-off; inactive = mostly below about 43%; also: 0% is about no effect
Pf growth 96h = Primary qHTS for delayed death inhibitors of the malarial parasite plastid, 96 hour incubation. P. falciparum luciferase reporter growth, 96 h. Potency, µM (titrated, usually from 28.7 µM), inactives show at the top dose activity change, negative = inhibition, actives largely listed as inhibitors. hit rate 6.9% among 320,000; also: potency is read from the fitted curve at half-maximal effect; % is scaled to controls: 0 for no effect and ±100 for the full control effect
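Readout is luminescence from an integrated firefly luciferase in P. falciparum. Red cells, 2% hematocrit and 0.05% parasitemia final, were cultured with compound through two parasite generations (96 hours) at 37 C, 5% CO2.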
Sm TGR block = qHTS Assay for the Inhibitors of Schistosoma Mansoni Peroxiredoxins; Schistosoma mansoni thioredoxin glutathione reductase (TGR), Q962Y6; purified TGR, DTNB reduction, TNB absorbance 405 nm; Potency, µM (series often up to 114 µM), for inactives: at the highest dose activity change, negative = inhibition, usual class: inhibitors; hit rate 3% among 360,000; also: potency is read from the fitted curve at half-maximal effect; % is scaled to controls: 0 for no effect and ±100 for the full control effect; nearly all actives have a fitted effect of over 60% in size
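First, TGR (20 nM dispensed) and NADPH were mixed with compound. Second, a 15 min room-temperature incubation followed. Third, further NADPH and then DTNB were added to start the reaction. Finally, TNB absorbance was monitored kinetically.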
Pf growth 48h = Primary qHTS for delayed death inhibitors of the malarial parasite plastid, 48 hour incubation. hit rate 5.9% among 310,000. P. falciparum luciferase growth in erythrocytes, 48 h. Potency, µM (series often up to 28.7 µM), for the others: at the highest dose activity change, negative = inhibition, hits mostly inhibitors. AID 504832, 2011; also: potency is read from the fitted curve at half-maximal effect; % is scaled to controls: 0 for no effect and ±100 for the full control effect
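Parasite viability was followed by luminescence of a genomically integrated firefly luciferase. Cultures held 0.1% parasitemia at 2% hematocrit (final), incubated under 5% CO2 at 37 C.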
CHX counter = Cycloheximide Counterscreen for Small Molecule Inhibitors of Shiga Toxin. cell reporter, cycloheximide protein synthesis inhibition counterscreen. max response, %. AID 2314, 2010. hit rate 12% among 300,000; in the data active = max response mostly above about 13%, no sharp cut-off; inactive = mostly below about 14%; also: read at 38.3 µM for the half of the compounds with a filed dose; 0% is about no effect
NS1 inh = qHTS Assay for Inhibitors of Influenza NS1 Protein Function. AID 2326, 2010. hit rate 0.4% among 270,000. Potency, µM (doses to about 46.1 µM), for the others: top-dose activity, positive = more growth; calls by dose curve; also: potency is read from the fitted curve at half-maximal effect; actives are rising curves; nearly all actives have a fitted effect of over 50% in size
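Growth recovery, yeast-based: influenza A NS1 expressed in S. cerevisiae causes slow growth, and suppressors are detected by OD600. The parent strain without NS1 is used as positive control.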
* marks the source's active call; other numbers are inactive results; ? = inconclusive; . = not tested or not shown; [ ] = remark or other dose. Sampled rows, rich in hits. Any-hit rate of the full collection: about 21%. Unless noted, calls follow the shape of the dose curve; as a rule, active = well fitted curve in the direction sought with a large enough effect; inconclusive = small, poorly fitted or top-dose-only effect, or another doubt; inactive = no such curve, though single readings can be large; an effect the other way counts as inactive or inconclusive.

SMILES	Shiga toxin inh	Pf growth 96h	Sm TGR block	Pf growth 48h	CHX counter	NS1 inh
COCC(C)N=C1NN=C(c2ccc(NC(C)=O)cc2)CS1 (stereo not drawn)	44	34%	-26%	86%	22*	.
COC(=O)c1ccc(C(=O)OC)c(NC(=O)COC(=O)c2ccccc2OC)c1	-6	45%	-7%	12%	-1	6%
CCC(C)NC(=O)C1CCC(CNS(=O)(=O)c2ccc3c(c2)N(C(C)=O)CCO3)CC1 (stereo not drawn)	-7	-8%	-10%	-13%	-8	3%
O=C1CCCC2=C1C(c1ccccc1)CC(=O)N2c1ccccc1 (stereo not drawn)	7	13µM*	-2%	-13%	-4	8%
CCc1ccccc1N(C)C(=O)c1cc2c(=O)oc3ccccc3c2s1	.	.	10%	.	.	.
COC(=O)c1ccc(C2c3c(oc4ccccc4c3=O)C(=O)N2CCCN2CCOCC2)cc1 (stereo not drawn)	-8	?	25µM*	.	-2	-9%
Cc1ccnc(NC(=O)c2cccc(OC(F)F)c2)n1	69*	97%	7%	96%	20	8%
CCOc1ccc(CNC(=O)c2ccc3nc(CC)c(CC)nc3c2)cc1	.	.	-2%	.	.	.
Nc1nonc1-n1nnc(C(=O)N/N=C/c2ccccc2Cl)c1-c1ccc2c(c1)OCO2	1	0.66µM*	-7%	2.9µM*	3	8%
Cc1ccc(C)c2[nH]c(=O)c(C(c3nnnn3Cc3ccco3)N3CCc4ccccc4C3)cc12 (stereo not drawn)	78*	6.6µM*	14µM*	12µM*	27*	?
O=C(CN1C(=O)COc2ccc(S(=O)(=O)N3CCOCC3)cc21)NCc1ccc(Cl)cc1	.	.	6%	.	.	.
CCOc1ccccc1C1c2[nH]c3ccccc3c2C[C@H]2C(=O)N(C3CCN(Cc4ccccc4)CC3)CC(=O)N12 (stereo partly drawn)	21	0.74µM*	1%	0.93µM*	7	6%
N/C(Cc1ccc(Cl)cc1)=N\OC(=O)C1CCCCC1	69*	43%	-15%	5.9µM*	53*	-63%
Cc1cc(C)n(-c2nc3cc(Cl)ccc3nc2Nc2ccc(C)c(F)c2)n1	.	.	13%	.	.	.
COc1cccc(/C(C)=N/N=C(\C)c2cccc(OC)c2)c1	39*	1%	-7%	160%	34*	-23%
COc1ccc(CNC(=O)C2CCN(S(=O)(=O)c3ccc4c(c3)N(C(C)=O)CCO4)CC2)cc1	22	25%	-4%	22%	-2	-9%
COc1ccc(-c2ccc([C@H]3[C@@H]4C=CCC[C@@]4(C)C(=O)N3Cc3ccccc3)c(F)c2)cc1OC	36	?	-5%	?	37*	3%
CCc1ccc(OCCNC(=O)c2cccs2)cc1	53*	.	0%	0%	41*	-56%
Cc1ccc(/C=C/C(=O)N2CCN(S(=O)(=O)c3cccs3)CC2)o1	-4	?	8.9µM*	65%	23*	?
COc1ccc(C(CNC(=O)c2cccc(NS(=O)(=O)c3ccc(Br)cc3)c2)N(C)C)cc1 (stereo not drawn)	.	?	2%	0%	.	.
Cc1cccc(NC(=O)c2cc(-c3cc(C)cc(C)c3O)n[nH]2)c1	40*	?	2%	?	13*	3%
COc1ccc(C(=O)Nc2ccc(C(=O)Nc3cccnc3)cc2)cc1	.	-6%	6%	59%	-2	4%
Cc1cc(C(=O)Nc2ccc3c(c2)OCCO3)ccc1[N+](=O)[O-]	.	39%	1%	260%	27*	4%
O=C(CN(c1ccc2c(c1)OCCO2)S(=O)(=O)c1ccccc1)NCc1ccco1	9	-3%	-14%	-19%	-3	-14%
CCn1ccnc1CN1CCCC(CO)(Cc2cccc(OC)c2)C1 (stereo not drawn)	-2	?	.	-4%	19	5%
SMILES	Shiga toxin inh	Pf growth 96h	Sm TGR block	Pf growth 48h	CHX counter	NS1 inh
CN1CCN(CCc2nc3cc(NC(=O)COc4ccc(Cl)cc4)ccc3n2C)CC1	0	9.3µM*	?	?	-6	-6%
N#C/C(=N/Nc1ccc(OC(F)(F)F)cc1)C(N)=S	75*	1.7µM*	-18%	6.6µM*	57*	-78%
O=c1c(N2CCN(c3ccccc3)CC2)csc2ccc(Cl)cc12	.	.	-10%	.	.	.
CCN1CC2([N+](=O)[O-])C=CC(=O)C([N+](=O)[O-])(C1)C2CC(=O)c1ccccc1 (stereo not drawn)	-21	.	13µM*	-4%	-6	13%
O=C(/C=C/c1ccccc1[N+](=O)[O-])NCc1ccc(Cl)cc1	32	0%	.	-2%	-1	1%
Cc1ccc(C(=O)Cn2cnc3ccccc3c2=O)cc1C	104*	.	2%	13%	64*	-94%
COc1cc(OC)c(C(=O)NCc2ccco2)cc1OC	-3	-16%	?	-52%	15	9%
O=[N+]([O-])c1ccc(/C=N/Nc2ccccn2)cc1	60*	?	-3%	63%	20*	-3%
Cc1cc(N2CCCC2)ccc1/C=C1/C(=O)N(C)C(=S)N1C	16	7%	-22%	0%	7	3%
Cc1cc(C)cc(Nc2ncnc3nc[nH]c23)c1	41*	?	-6%	-11%	17	-2%
CC(=C/c1ccco1)/C=N/NC(=O)c1ccncc1	22	73%	45µM*	4%	-3	-1%
CCCCCCCCC(=O)Nc1cc(C)ccc1OC	4	?	6%	10µM*	-2	-5%
COC(=O)NCN1C(=O)C2C3C=CC(C3)C2C1=O (stereo not drawn)	-6	-15%[1.15 µM]	5%	0%	-2	.
COc1cc(C(C)=O)ccc1OCC(=O)Nc1cc(Cl)ccc1-n1cncn1	.	-24%	-4%	-1%	.	.
O=C(CSc1ncn[nH]1)Nc1c(F)cc(F)cc1Br	-6	.	2%	1%	-5	-2%
CC(=O)c1ccc(NC(=O)c2c(C)nn(-c3ccccc3)c2Cl)cc1	-8	6%	-25%	-2%	-3	1%
Cc1cccc(NC(=O)c2ccc(S(=O)(=O)N(C)C)cc2)n1	78*	.	0%	51%	37*	-3%
N#CCc1nn(-c2ccc(F)cc2)c(N)c1C#N	-3	16%	-9%	16%	-1	.
CC(C)N(C)Cc1cn(C)nc1-c1ccc(Oc2ccccc2)cc1	.	5.2µM*	-11%	-8%	-3	5%
Cc1ccnc(NC(=O)CCNC(=O)c2ccc(Cl)cc2)c1	-14	?	-24%	-8%	-1	-6%
O=C(N/N=C/c1cc(Br)ccc1O)Nc1ccccc1	76*	8.3µM*	-12%	?	-2	-33%
Cn1cc(Br)c(C(=O)n2cc(Br)cn2)n1	19	-3%	0%	28%	1	5%
COc1ccc(N=c2scc(-c3ccc(OC)cc3)n2CCO)cc1	63	15%	-29%	16%	30*	-11%
